# According to PubChem BioAssay:
# Activity calls are given as the source filed them.
# What was measured:
# [1] = system: PRMT1 (protein arginine N-methyltransferase 1); assay: small molecules binding arginine methyltransferase PRMT1 – biochemical, small-molecule microarray, 635 nm fluorescence, primary screen (AID 1088); details: higher = more signal;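 also: binding of Prmt1 protein to compounds spotted on small-molecule microarray slides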
# [2] = growth effects on S. cerevisiae YJM789 – YJM789 clinical isolate, OD600, 24 h, basal, primary screen (AID 1089); details: higher = more signal, called active from +8 up or from −8 down;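 also: growth of clinical yeast isolate S. cerevisiae YJM 789 seeded 1000 cells per well; test concentration not given here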
# [3] = S. pombe growth modifiers, basal conditions – strain 972, OD600, 24 h, no modulator, primary screen (AID 1090);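 also: basal condition with compound alone and no growth modifier present; test concentration not given here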; details: S. pombe 972 growth, higher = more signal, called active from +8 up or from −8 down
# [4] = budding yeast growth modifiers under rapamycin – strain BY4716, OD600, 96 h, primary screen (AID 1091); also: test concentration not given here; details: S. cerevisiae BY4716 + rapamycin, higher = more signal, called active from +8 up or from −8 down
# [5] = target: Torsin-1A-interacting protein 2 (Homo sapiens) (UniProt Q8NFQ8); assay: small molecules binding lysate-expressed LULL1 – cell lysate, human LULL1 lysate, 635/667 nm fluorescence, primary screen (AID 1092); details: small-molecule microarray, hLULL1 lysate binding, 635 nm fluorescence; higher = more signal;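 also: probe is lysate of COS7 cells overexpressing human LULL1; score merges per-feature 667 nm fluorescence with signal-to-noise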
# [6] = optical density change of DRC41 E. coli – strain DRC41, OD650, 24 h, E. coli filamentation project, primary screen (AID 1093);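 also: MC1000 strain lacking acrAB efflux and sulA so SOS filamentation is blocked; test concentration not given here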; details: E. coli DRC41 growth, higher = more signal, called active from +8 up or from −8 down
# [7] = probe aLefty2 binding to arrayed compounds – biochemical, biotinylated probe, 635/667 nm fluorescence, primary screen (AID 1094); details: small-molecule microarray, higher = more signal;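 also: score merges spot fluorescence near 667 nm with spot signal-to-noise ratio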
# [8] = system: Noggin (protein binding on small-molecule microarray); assay: small molecules binding Noggin protein – biochemical, 635/667 nm fluorescence, primary screen (AID 1095); details: 635 nm fluorescence, higher = more signal;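 also: score merges 667 nm feature fluorescence with signal to noise over triplicate slides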
# [9] = target: Neurogenic locus notch homolog protein 3 (Homo sapiens) (UniProt Q9UM47); assay: small molecules binding NOTCH3 protein – biochemical, 635/667 nm fluorescence, primary screen (AID 1096); details: small-molecule microarray, 635 nm fluorescence, higher = more signal
# [10] = probe aEGFR binding to arrayed compounds – biochemical, biotinylated probe, 635/667 nm fluorescence, primary screen (AID 1097); details: small-molecule microarray, higher = more signal;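 also: probe is a biotinylated anti-EGFR antibody binding compounds printed on slides; score combines fluorescence near 667 nm and signal to noise of each spot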
# [11] = system: Plasmodium falciparum Sir2 (PF13_0152, Sir2A); assay: Plasmodium falciparum Sir2A binding compounds – biochemical, small-molecule microarray, 635 nm fluorescence, primary screen (AID 1098); details: fluorescence 635 nm, higher = more signal;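 also: score merges spot fluorescence intensity with its signal-to-noise ratio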
# [12] = probe aDKK1 binding to arrayed compounds – biochemical, biotinylated probe, 635/667 nm fluorescence, primary screen (AID 1099); details: small-molecule microarray, higher = more signal;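 also: score merges 667nm spot fluorescence with signal to noise across triplicate slides; reference of the scale not given here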
# [13] = probe aCHRDL2 binding to arrayed compounds – biochemical, biotinylated probe, 635/667 nm fluorescence, primary screen (AID 1100); details: small-molecule microarray, higher = more signal
# [14] = change in splice reporter luminescence, either direction, cell-based, HEK293, spliceosome inhibition project, primary screen (AID 1101); details: HEK293 splicing luciferase reporter, 24 h, higher = more signal, called active from +8 up or from −8 down;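 also: HEK293 cells carrying a splicing-competent luciferase reporter gene; test concentration not given here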
# [15] = target: Fibroblast growth factor 10 (Homo sapiens) (UniProt O15520); assay: compounds binding fibroblast growth factor 10 – biochemical, small-molecule microarray, 635 nm fluorescence, primary screen (AID 1102); details: FGF10 binding, fluorescence 635 nm, higher = more signal
# [16] = system: glycogen synthase kinase-3 (GSK3A per assay name; protocol says GSK3B); assay: compounds binding glycogen synthase kinase-3 – biochemical, small-molecule microarray, 635 nm fluorescence, GSK3A, primary screen (AID 1103); details: fluorescence 635 nm, higher = more signal; also: the record names both GSK3A and GSK3B
# [17] = target: Epidermal growth factor receptor (Homo sapiens) (UniProt P00533); assay: compounds binding epidermal growth factor receptor – biochemical, small-molecule microarray, 635 nm fluorescence, primary screen (AID 1104); details: EGFR binding, higher = more signal;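 also: score merges 667 nm emission intensity with spot signal to noise over triplicate slides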
# [18] = target: Follistatin-related protein 3 (Homo sapiens) (UniProt O95633); assay: compounds binding follistatin-related protein 3 – biochemical, small-molecule microarray, 635 nm fluorescence, primary screen (AID 1105); details: FSTL3 binding, higher = more signal;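 also: score merges emission near 667 nm and signal to noise per printed spot across three slides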
# [19] = target: Dickkopf-related protein 1 (Homo sapiens) (UniProt O94907); assay: small molecules binding DKK1 protein – biochemical, small-molecule microarray, 635 nm fluorescence scan, primary screen (AID 1106); details: higher = more signal;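 also: score merges emission near 667 nm with signal to noise over three replicate slides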
# [20] = system: Inhibin beta A chain (activin A); assay: small molecules binding activin A – biochemical, small-molecule microarray, 635 nm fluorescence scan, primary screen (AID 1107); details: INHBA, higher = more signal;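 also: mouse activin A protein probed at 4.33 µg/mL on printed slides; score merges bound-protein fluorescence near 667 nm with spot signal-to-noise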
# Sequence of Epidermal growth factor receptor (Homo sapiens) (P00533 whole entry, looked up): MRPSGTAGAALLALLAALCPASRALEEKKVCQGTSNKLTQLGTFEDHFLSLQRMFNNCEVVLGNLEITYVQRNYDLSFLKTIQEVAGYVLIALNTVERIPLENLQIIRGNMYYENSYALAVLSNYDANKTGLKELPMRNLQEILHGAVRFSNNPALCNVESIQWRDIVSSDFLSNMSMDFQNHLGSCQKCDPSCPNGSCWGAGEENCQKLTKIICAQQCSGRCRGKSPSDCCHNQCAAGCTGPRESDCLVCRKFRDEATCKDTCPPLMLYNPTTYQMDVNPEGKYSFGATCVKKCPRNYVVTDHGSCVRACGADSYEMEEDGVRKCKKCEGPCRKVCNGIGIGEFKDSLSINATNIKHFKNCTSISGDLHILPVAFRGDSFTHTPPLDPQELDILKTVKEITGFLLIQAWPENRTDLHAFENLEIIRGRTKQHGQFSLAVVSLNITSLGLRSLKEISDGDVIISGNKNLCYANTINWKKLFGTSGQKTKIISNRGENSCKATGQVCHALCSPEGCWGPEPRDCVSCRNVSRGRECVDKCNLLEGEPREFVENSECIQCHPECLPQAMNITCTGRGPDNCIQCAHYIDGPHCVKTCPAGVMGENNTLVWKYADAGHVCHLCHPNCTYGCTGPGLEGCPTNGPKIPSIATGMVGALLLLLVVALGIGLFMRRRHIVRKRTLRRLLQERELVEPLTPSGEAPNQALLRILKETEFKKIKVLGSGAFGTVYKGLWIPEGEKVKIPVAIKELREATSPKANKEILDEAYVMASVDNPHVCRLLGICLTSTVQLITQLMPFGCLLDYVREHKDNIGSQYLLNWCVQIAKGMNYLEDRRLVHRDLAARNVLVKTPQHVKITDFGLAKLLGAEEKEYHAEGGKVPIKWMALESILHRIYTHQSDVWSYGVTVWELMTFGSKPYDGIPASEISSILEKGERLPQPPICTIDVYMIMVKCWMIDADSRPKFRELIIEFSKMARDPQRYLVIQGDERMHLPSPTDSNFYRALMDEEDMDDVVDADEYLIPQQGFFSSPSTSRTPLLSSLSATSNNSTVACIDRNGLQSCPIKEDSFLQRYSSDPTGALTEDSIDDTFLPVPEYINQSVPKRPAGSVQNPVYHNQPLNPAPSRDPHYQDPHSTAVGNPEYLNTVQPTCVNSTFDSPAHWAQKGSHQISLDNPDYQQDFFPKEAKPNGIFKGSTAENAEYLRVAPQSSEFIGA
# Sequence of Neurogenic locus notch homolog protein 3 (Homo sapiens) (Q9UM47 whole entry, looked up): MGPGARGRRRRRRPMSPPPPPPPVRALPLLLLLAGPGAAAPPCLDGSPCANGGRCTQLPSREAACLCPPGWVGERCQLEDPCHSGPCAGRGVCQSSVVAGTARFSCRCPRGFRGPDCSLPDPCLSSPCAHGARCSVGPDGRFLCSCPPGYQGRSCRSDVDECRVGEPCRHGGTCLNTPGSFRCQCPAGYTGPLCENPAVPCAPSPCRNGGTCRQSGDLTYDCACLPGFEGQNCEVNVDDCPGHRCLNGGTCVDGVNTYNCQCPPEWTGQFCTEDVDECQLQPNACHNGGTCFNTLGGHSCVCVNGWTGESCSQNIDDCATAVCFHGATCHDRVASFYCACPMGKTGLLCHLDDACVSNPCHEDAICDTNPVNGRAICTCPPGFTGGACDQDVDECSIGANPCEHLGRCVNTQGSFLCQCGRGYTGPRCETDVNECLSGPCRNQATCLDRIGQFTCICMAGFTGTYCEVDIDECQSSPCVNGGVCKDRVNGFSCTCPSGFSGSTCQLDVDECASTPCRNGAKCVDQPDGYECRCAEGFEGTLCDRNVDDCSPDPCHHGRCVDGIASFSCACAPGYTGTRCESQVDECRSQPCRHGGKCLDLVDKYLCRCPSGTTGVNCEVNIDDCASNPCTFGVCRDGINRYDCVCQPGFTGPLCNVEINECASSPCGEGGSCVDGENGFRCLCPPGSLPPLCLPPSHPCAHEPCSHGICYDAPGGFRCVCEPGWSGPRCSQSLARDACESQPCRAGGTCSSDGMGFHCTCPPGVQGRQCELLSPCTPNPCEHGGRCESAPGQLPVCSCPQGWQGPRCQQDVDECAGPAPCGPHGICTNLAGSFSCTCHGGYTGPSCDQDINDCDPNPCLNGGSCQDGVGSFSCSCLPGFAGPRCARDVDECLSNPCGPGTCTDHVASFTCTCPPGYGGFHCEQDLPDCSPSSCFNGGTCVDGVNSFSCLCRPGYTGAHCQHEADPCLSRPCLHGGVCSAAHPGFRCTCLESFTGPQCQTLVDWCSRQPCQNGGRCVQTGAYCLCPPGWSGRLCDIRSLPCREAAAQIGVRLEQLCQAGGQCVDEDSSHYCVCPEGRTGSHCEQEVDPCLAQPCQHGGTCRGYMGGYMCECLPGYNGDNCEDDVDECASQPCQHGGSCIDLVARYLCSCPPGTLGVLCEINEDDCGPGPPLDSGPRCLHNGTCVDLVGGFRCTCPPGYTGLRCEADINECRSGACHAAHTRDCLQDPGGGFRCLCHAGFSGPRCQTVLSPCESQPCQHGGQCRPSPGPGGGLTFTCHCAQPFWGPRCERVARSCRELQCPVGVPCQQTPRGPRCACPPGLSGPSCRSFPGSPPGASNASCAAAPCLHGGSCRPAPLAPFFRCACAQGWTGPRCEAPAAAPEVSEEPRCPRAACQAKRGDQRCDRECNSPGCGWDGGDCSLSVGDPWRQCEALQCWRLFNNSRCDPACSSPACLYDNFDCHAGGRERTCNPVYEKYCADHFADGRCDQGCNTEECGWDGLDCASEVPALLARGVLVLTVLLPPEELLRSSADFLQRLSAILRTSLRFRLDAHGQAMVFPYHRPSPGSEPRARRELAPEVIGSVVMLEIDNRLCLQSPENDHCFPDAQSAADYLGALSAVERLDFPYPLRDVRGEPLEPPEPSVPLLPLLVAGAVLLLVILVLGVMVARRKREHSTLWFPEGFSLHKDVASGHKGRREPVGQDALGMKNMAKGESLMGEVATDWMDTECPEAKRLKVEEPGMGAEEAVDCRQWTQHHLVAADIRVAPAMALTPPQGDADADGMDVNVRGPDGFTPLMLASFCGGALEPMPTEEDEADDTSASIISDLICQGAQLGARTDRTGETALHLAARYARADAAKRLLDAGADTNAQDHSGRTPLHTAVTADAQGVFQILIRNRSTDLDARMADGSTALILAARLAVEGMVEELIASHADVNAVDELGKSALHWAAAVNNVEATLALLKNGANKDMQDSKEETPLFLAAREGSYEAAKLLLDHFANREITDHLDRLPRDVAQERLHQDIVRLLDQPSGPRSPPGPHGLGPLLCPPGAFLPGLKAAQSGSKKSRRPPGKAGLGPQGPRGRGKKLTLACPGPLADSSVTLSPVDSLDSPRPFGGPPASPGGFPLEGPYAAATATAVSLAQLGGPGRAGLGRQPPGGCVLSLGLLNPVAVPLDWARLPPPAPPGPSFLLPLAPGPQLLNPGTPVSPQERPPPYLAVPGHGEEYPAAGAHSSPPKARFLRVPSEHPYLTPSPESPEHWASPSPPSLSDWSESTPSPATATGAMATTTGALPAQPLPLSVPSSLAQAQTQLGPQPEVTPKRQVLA
# Sequence of Torsin-1A-interacting protein 2 (Homo sapiens) (Q8NFQ8 whole entry, looked up): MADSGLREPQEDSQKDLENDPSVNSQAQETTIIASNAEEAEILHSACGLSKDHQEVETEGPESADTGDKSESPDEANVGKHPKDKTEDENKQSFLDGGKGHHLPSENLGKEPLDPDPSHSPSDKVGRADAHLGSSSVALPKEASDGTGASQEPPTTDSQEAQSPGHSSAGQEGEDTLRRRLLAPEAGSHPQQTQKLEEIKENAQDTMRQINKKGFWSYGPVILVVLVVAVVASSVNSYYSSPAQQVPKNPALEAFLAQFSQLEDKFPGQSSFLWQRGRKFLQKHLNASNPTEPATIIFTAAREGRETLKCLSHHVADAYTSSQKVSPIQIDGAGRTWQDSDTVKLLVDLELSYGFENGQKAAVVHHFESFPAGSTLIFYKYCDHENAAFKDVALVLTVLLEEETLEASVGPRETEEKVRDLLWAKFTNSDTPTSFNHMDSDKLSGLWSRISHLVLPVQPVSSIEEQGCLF
# Sequence of Follistatin-related protein 3 (Homo sapiens) (O95633 whole entry, looked up): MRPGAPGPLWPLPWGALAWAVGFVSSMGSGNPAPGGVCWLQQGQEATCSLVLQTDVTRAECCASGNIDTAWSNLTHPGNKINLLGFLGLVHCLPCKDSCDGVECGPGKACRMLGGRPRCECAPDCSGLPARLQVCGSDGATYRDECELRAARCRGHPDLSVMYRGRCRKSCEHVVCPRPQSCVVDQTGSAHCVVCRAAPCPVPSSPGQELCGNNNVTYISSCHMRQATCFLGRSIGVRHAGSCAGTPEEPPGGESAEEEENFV
# Sequence of Dickkopf-related protein 1 (Homo sapiens) (O94907 whole entry, looked up): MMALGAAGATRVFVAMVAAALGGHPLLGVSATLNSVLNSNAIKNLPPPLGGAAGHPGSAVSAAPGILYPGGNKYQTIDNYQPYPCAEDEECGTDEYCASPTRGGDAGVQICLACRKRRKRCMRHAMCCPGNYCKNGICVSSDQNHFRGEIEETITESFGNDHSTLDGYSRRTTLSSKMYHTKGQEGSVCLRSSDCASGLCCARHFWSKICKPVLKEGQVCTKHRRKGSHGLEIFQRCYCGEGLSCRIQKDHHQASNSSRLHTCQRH
# Sequence of Fibroblast growth factor 10 (Homo sapiens) (O15520 whole entry, looked up): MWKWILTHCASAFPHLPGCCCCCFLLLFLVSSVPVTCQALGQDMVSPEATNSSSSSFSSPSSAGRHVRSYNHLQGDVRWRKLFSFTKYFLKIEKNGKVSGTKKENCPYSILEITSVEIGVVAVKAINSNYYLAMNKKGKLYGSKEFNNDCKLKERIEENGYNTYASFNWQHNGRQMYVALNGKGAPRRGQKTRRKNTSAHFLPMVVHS
smiles,measurement,setting,value
CC1=C2[C@@H](CCc3ccccc3)OB(O)C[C@@H]2[C@@H]2C(=O)C=CC(=O)[C@@H]2C1,composite z-score,[1],1.31
same,z-score,[2],-0.689 (inactive)
same,z-score,[3],-15.6 (active)
same,z-score,[4],-0.679 (inactive)
same,composite z-score,[5],0.775
same,z-score,[6],-0.315 (inactive)
same,composite z-score,[7],0.0037
same,composite z-score,[8],0.642
same,composite z-score,[9],1.1
same,composite z-score,[10],0.0484
same,composite z-score,[11],0.338
same,composite z-score,[12],-0.102
same,composite z-score,[13],-0.48
same,z-score,[14],3.33 (inactive)
same,composite z-score,[15],1.28
same,composite z-score,[16],0.612
same,composite z-score,[17],0.309
same,composite z-score,[18],0.853
same,composite z-score,[19],0.636
same,composite z-score,[20],0.729
CCC[C@@H]1C[C@@]1(CCC)[C@@H](NC(=O)c1cccs1)c1ccc(Cl)cc1,composite z-score,[1],0.0333
same,z-score,[2],-0.5 (inactive)
same,z-score,[3],-3.76 (inactive)
same,z-score,[4],-0.454 (inactive)
same,composite z-score,[5],1.4
same,z-score,[6],0.102 (inactive)
same,composite z-score,[7],0.0395
same,composite z-score,[8],-1.87
same,composite z-score,[9],-0.118
same,composite z-score,[10],-0.435
same,composite z-score,[11],-0.67
same,composite z-score,[12],0.119
same,composite z-score,[13],1.09
same,z-score,[14],-1.15 (inactive)
same,composite z-score,[15],-0.341
same,composite z-score,[16],-0.919
same,composite z-score,[17],-2.21
same,composite z-score,[18],-2.17
same,composite z-score,[19],-1.76
same,composite z-score,[20],0.948
CC(C)C[C@@H]1NC(=O)[C@@]23C(=O)N[C@@H](Cc4ccccc4)C2[C@H](C)[C@@]2(C)O[C@H]2C3/C=C/C/C=C\CNC(=O)[C@@H]2CCCN2C1=O (stereo not given in full),composite z-score,[1],-0.653
same,z-score,[2],0.0289 (inactive)
same,z-score,[3],-0.151 (inactive)
same,z-score,[4],-0.453 (inactive)
same,composite z-score,[5],0.0315
same,z-score,[6],-0.762 (inactive)
same,composite z-score,[7],-0.223
same,composite z-score,[8],0.326
same,composite z-score,[9],-0.46
same,composite z-score,[10],-0.121
same,composite z-score,[11],0.324
same,composite z-score,[12],-0.277
same,composite z-score,[13],-0.719
same,z-score,[14],-0.358 (inactive)
same,composite z-score,[15],0.0165
same,composite z-score,[16],-0.623
same,composite z-score,[17],0.0731
same,composite z-score,[18],0.361
same,composite z-score,[19],0.534
same,composite z-score,[20],1.42
Cc1ccc(C(C)CC(O)C2C=CC3C(=O)N(Cc4ccccc4)C(=O)C3N2n2cnnc2)o1 (stereo not given),composite z-score,[1],1.49
same,z-score,[2],-3.19 (inactive)
same,z-score,[3],-2.84 (inactive)
same,z-score,[4],-0.829 (inactive)
same,composite z-score,[5],2.51
same,z-score,[6],-1.56 (inactive)
same,composite z-score,[7],1.1
same,composite z-score,[8],0.0433
same,composite z-score,[9],1.09
same,composite z-score,[10],0.778
same,composite z-score,[11],0.755
same,composite z-score,[12],1.85
same,composite z-score,[13],1.03
same,z-score,[14],-0.665 (inactive)
same,composite z-score,[15],0.841
same,composite z-score,[16],0.866
same,composite z-score,[17],0.0138
same,composite z-score,[18],0.668
same,composite z-score,[19],-0.484
same,composite z-score,[20],1.09
C=CCNC(=O)[C@H]1[C@@H]2C(=O)O[C@@H](c3ccccc3)[C@@H](c3ccccc3)N2[C@@H](c2ccc(OCCO)cc2)[C@]12C(=O)N(C(=O)OCCOC)c1ccc(C#CC3=CCCCC3)cc12,composite z-score,[1],1.55
same,z-score,[2],0.573 (inactive)
same,z-score,[3],0.656 (inactive)
same,z-score,[4],2.97 (inactive)
same,composite z-score,[5],2.76
same,z-score,[6],1.89 (inactive)
same,composite z-score,[7],-0.0477
same,composite z-score,[8],0.826
same,composite z-score,[9],1.09
same,composite z-score,[10],-0.0237
same,composite z-score,[11],1.39
same,composite z-score,[12],0.0825
same,composite z-score,[13],-0.0093
same,z-score,[14],-1.98 (inactive)
same,composite z-score,[15],1.17
same,composite z-score,[16],1.31
same,composite z-score,[17],0.475
same,composite z-score,[18],1.11
same,composite z-score,[19],0.522
same,composite z-score,[20],0.373
